# Source: PubChem BioAssay (National Center for Advancing Translational Sciences (NCATS))
# HCMV antiviral – human cytomegalovirus inhibition | HFF cells, HCMV-luciferase reporter, 72 h; stronger effect = lower value | activity change, negative = inhibition, % at 57.5 µM | 4.5% of 410,000 active; in the data active means activity change below about -60%; inconclusive means no clear call, values can overlap the other calls; inactive means above about -39%
#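 Steps: HFFs plated, 16 h 37C; compounds added; HCMV-luciferase added to MOI 1 PFU/cell; 72 h 37C; OneGlo reagent, 5 min room temperature; luminescence read, normalized to controls.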
# Sm TGR block – blocks Schistosoma mansoni thioredoxin glutathione reductase | Potency, µM (series often up to 114 µM), without a hit: at the top dose activity change, negative = inhibition, actives largely listed as inhibitors | Q962Y6 | 3% of 360,000 active | purified TGR, DTNB reduction, TNB absorbance 405 nm; further: potency means the concentration at half of the fitted maximal effect; nearly all actives have a fitted effect of over 60% in size
#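 First, TGR (20 nM dispensed) and NADPH were mixed with compound. Second, a 15 min room-temperature incubation followed. Third, further NADPH and then DTNB were added to start the reaction. Finally, TNB absorbance was monitored kinetically.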
# Vaccinia mCherry – inhibitors of vaccinia virus infection (mCherry reporter signal). Vaccinia virus mCherry reporter infection, fluorescence. Potency, µM (doses to about 36.5 µM), for inactives: at the highest dose activity change, negative = inhibition, hits mostly inhibitors. 0.63% of 310,000 active; calls by dose curve; tested in A549 cells; further: potency means the concentration at half of the fitted maximal effect; nearly all actives have a fitted effect of over 35% in size
# HCV inh – inhibitors of hepatitis C virus infection | 3.4% of 340,000 active | AID 651820 | Potency, µM (doses to about 41.8 µM), for the others: top-dose activity change, negative = inhibition, usual class: inhibitors | Huh7.5.1 HCVcc-Cre infection, luciferase reporter, 44 h; further: potency means the concentration at half of the fitted maximal effect
#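 Antiviral activity was scored by luciferase reporter output from cells infected with HCVcc-Cre (~0.5 moi) in presence of compound, 44 h infection period, cells seeded 1,000/well 4 h prior.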
# VACV Venus inh – inhibitors of vaccinia virus (Venus reporter) | Vaccinia virus Venus reporter expression, fluorescence | 0.46% of 330,000 active | Potency, µM (top dose mostly 36.5 µM), without a hit: at the highest dose activity change, negative = inhibition, hits mostly inhibitors; calls by dose curve; tested in A549 cells; further: potency means the concentration at half of the fitted maximal effect; nearly all actives have a fitted effect of over 30% in size
# FMDV inh – blocks foot and mouth disease virus; FMDV antiviral cell-based qHTS; Potency, µM (series often up to 57.9 µM), inactives show at the top dose activity change, negative = inhibition, actives largely listed as inhibitors; 1.2% of 410,000 active; AID 1159524; calls by dose curve; tested in HEK293T cells; further: read-out not given here; potency means the concentration at half of the fitted maximal effect; nearly all actives have a fitted effect of over 45% in size
# Active calls of the source: *; i = inactive; u = inconclusive; x = not tested or not shown; + = active, no number; [ ] = another dose, or the depositor's remark. Only some compounds are listed: those with a hit (about 9.3% of all), similar ones and a draw of the others. Unless noted, the call rests on the fitted dose curve; in most records, active means well fitted curve in the direction sought with a large enough effect; inconclusive means small, poorly fitted or top-dose-only effect, or another doubt; inactive means no such curve, though single readings can be large; an effect the other way counts as inactive or inconclusive. On the % scale 0 is the no-effect control and ±100 the full control effect.
SMILES,HCMV antiviral,Sm TGR block,Vaccinia mCherry,HCV inh,VACV Venus inh,FMDV inh
O=C(NCCN1CCOCC1)c1ccccc1N1C(=O)[C@@H]2Cc3c([nH]c4ccccc34)C(c3ccc(F)cc3)N2C1=O (stereo not given in full),-75*,-23%,-9%,-18%,2%,-19%
COc1ccc(N2CC(C(=O)N/N=C/c3cc([N+](=O)[O-])ccc3O)CC2=O)cc1 (stereo not given),-6,-3%,i,-3%,-10%,2%
NS(=O)(=O)c1ccc(Nc2nc(-c3cccnc3)cs2)cc1,-23,-14%,-28%,13µM*,-22%,-23%
O=C(NS(=O)(=O)c1ccc(NC(=O)C2CCCO2)cc1)c1ccccc1 (stereo not given),-6,-7%,x,3%,x,-18%
O=C(COC(=O)c1cccnc1SC(F)F)NC1CC1,17,-1%,x,19%,x,-4%
CC1(C)CC(=O)C2=C(C1)OC1=C(C(=O)CC(C)(C)C1)C2c1ccc(O)cc1O,-102*,22µM*,x,u,x,6.3µM*
CN(C)S(=O)(=O)c1cccc(NC(=O)CNc2cccc(S(=O)(=O)N3CCCCC3)c2)c1,-81*,x,u,x,u,-6%
Oc1ccc2c3c1O[C@H]1c4[nH]c5ccccc5c4C[C@]4(O)[C@H](C2)N(CC2CC2)CC[C@@]314,x,x,x,x,x,-14%
O=C(NCc1ccccc1)c1ccc(S(=O)(=O)N2CCCCCC2)cc1,-13,x,-11%,x,-12%,-8%
C[C@@H]1CN([C@@H](C)CO)C(=O)Cc2cc(NC(=O)Nc3ccc(C(F)(F)F)cc3)ccc2O[C@@H]1CN(C)S(=O)(=O)c1ccc(Cl)cc1,-29,x,u,u,11µM*,u
C=CCN1C(c2ccc(Br)cc2)=CS/C1=C(/C#N)c1nnc(N2CCOCC2)n1-c1ccccc1,-80*,-5%,-11%,u,-7%,u
COc1ccccc1CCNC(=O)c1c(N)[nH]c(C(=O)c2ccccc2)c1-c1ccc(Br)cc1,-25,x,-14%,x,-18%,-7%
CC(/C=C1\SC(=S)N(CCC(=O)Nc2ccc(O)cc2)C1=O)=C\c1ccccc1,u,-12%,-3%,7.9µM*,-9%,0%
Cc1ccccc1-c1ccc2c(c1)O[C@@H](CN(C)C(=O)Nc1ccc(C(F)(F)F)cc1)[C@H](C)CN([C@@H](C)CO)S2(=O)=O,-76*,x,u,x,u,-24%
COc1ccc(C(=O)NNC(=O)Cc2nc3ccccc3n2C)cc1,19,x,-20%,-3%,-17%,-5%
CN1c2ccccc2C(C)(C)C12C=Nc1c(cc(N3CCOCC3)c3ccccc13)O2 (stereo not given),-74*,-1%,-15%,6%,-18%,u
CC(C)(C)c1cc(CCC(=O)NN)cc(C(C)(C)C)c1O,-12,-5%,2%,4%,-12%,-13%
Cc1ccc(S(=O)(=O)N2CCN(c3nc(C)nc4sc5c(c34)CCC(C)C5)CC2)cc1 (stereo not given),x,6%,x,x,x,x
CCc1nnc(NS(=O)(=O)c2ccc(NC(=O)c3ccccc3OC)cc2)s1,+,8%,x,-2%,x,13%
Cc1ccc2c(c1)NC(=O)C(CC(=O)NC1CCCCC1C)O2 (stereo not given),-8,-14%,-5%,7%,8%,-19%
Cc1ccc(C(=O)CSc2nnc(-c3ccco3)n2Cc2ccccc2)cc1,85,-13%,-9%,u,-18%,-25%
O=C1COc2ccc(C(=O)COC(=O)c3ncc(Cl)c(Cl)c3Cl)cc2N1,5,50µM*,-7%,19%,-5%,-13%
Cn1c(N)c(C(=O)COC(=O)/C=C/c2ccc(Cl)cc2Cl)c(=O)n(C)c1=O,-4,x,i,15%,-13%,40µM*
Cc1c(NS(=O)(=O)CC23CCC(CC2=O)C3(C)C)c(=O)n(-c2ccccc2)n1C (stereo not given),4,5%,x,7%,x,-16%
COc1cc(OC)cc(C(=O)N[C@H](C(=O)OCC(=O)Nc2ccc(C)cc2C)C(C)C)c1,-90*,0%,-20%,-7%,-8%,-8%
SMILES,HCMV antiviral,Sm TGR block,Vaccinia mCherry,HCV inh,VACV Venus inh,FMDV inh
O=[N+]([O-])c1cccnc1N1CCC(c2cc(-c3ccc(Cl)cc3)n[nH]2)CC1,12,10%,-24%,10µM*,-21%,u
CCCCCC(=O)NNC(=S)NC(=O)c1cccc([N+](=O)[O-])c1,28,1.6µM*,i,-22%,-16%,-19%
CCC/S(CC1CC1(Cl)Cl)=N\S(=O)(=O)c1ccc(C)cc1 (stereo not given),-9,0%,x,11%,x,48%
CC(C)c1ccc(Nc2c(-c3ccccc3O)nc3cnccn23)cc1,-31,-10%,-23%,x,-17%,u
Cn1c(=O)n(C)c2cc([N+](=O)[O-])c(N3CCN(C(=O)C(C)(C)C)CC3)cc21,1,-1%[57.1 µM],-2%,-3%,-3%,u
c1csc(CCNc2ncnc3sc4c(c23)CCC4)c1,-89*,5%,-25%,7.9µM*,u,13µM*
COc1ccc(/C=C2\SC(=S)N(CCC(=O)N3CCCCC3)C2=O)cc1,-20,-16%,-15%,5%,-6%,0%
Cc1ccc(S(=O)(=O)NCC(=O)OCc2csc(CC(=O)Nc3ccccc3C)n2)cc1C,-23,x,x,13%,x,1%
CC1=C(C(=O)OCCCBr)C(c2ccc3c(c2)OCO3)NC(=O)N1 (stereo not given),x,25µM*,0%,-9%,-7%,-22%
CCCCNc1nc(-c2ccccc2)c(C(=O)OCC)cc1C#N,-3,12%,x,u,-29%,-15%
CCOc1ccc(CCNC(=O)c2ccc3c(c2)NC(=O)C2CCCN32)cc1OCC (stereo not given),x,50µM*,x,x,x,x
COc1cc2nc(SCC(=O)NCc3ccco3)n(Cc3ccc(Cl)cc3)c(=O)c2cc1OC,-69*,-8%,x,-5%,x,6%
Cc1cccc(C)c1OCc1nc2c3cnn(-c4ccccc4Br)c3ncn2n1,-28,2%,-16%,x,-15%,-5%
O=C(Cn1c(=O)n(-c2ccccc2)c(=O)c2c3c(sc21)CCCC3)Nc1ccc(F)cc1F,-35,1%,1%,x,7%,-5%
COc1cc(C(=O)NCC(=O)NC(C)CCc2ccccc2)cc(OC)c1OC (stereo not given),-28,5%,i,-3%,-16%,-22%
Cc1cccc2sc(N(CCCN(C)C)C(=O)c3ccc(S(=O)(=O)N4CCc5ccccc5C4)cc3)nc12,-100*,-8%,u,-9%,-19%,-17%
Cc1cccc(C(=O)NNC(=O)c2ccc(F)cc2)c1,-15,7.9µM*,x,6%,x,29%
